High-throughput results as filed in PubChem.
This is a sample that favours compounds with a hit; in the whole collection about 2.9% have one here.
dFosB act-1 = activators of delta FosB homodimer, primary screen, biochemical, fluorescence polarization, TAMRA-CDK5 oligo, single point; AID 493131, 2011; purified delta FosB; percent of positive-control signal above neutral wells; 340,000 tested, 0.99% active; activation, % at 25 µM; Protein FosB (Mus musculus), P13346;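 active = mean activation above about 17%, with every replicate also reaching it, limit read from the data, passing the limit was not always enough; inconclusive = only one of the two conditions met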
Target sequence (P13346 whole entry, looked up): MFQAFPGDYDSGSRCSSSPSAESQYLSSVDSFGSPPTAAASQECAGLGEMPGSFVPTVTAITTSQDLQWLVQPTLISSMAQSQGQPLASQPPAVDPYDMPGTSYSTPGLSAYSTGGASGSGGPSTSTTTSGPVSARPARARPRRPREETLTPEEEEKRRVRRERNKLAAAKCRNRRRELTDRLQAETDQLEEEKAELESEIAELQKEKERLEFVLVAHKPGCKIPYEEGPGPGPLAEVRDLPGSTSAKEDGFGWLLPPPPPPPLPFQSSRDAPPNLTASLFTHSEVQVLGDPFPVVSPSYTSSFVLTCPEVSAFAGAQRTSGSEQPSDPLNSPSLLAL
MEKK2wt PB1 HTS = modulators of MEK5 binding to wildtype MEKK2, primary screen, biochemical, multiplex bead flow cytometry, Alexa488-MEK5; Alexa488-MEK5 binding to MEKK2 WT; actives lie on both sides; binding response (% of control), % at 10 µM; 290,000 tested, 1.1% active; in the data active = binding response below about 67% or above about 130%; inconclusive = no clear call, values can overlap the other calls; inactive = in between
MEKK2mut PB1 HTS = MEK5 binding signal on mutant MEKK2 PB1, primary screen, biochemical, multiplex bead flow cytometry, Alexa488-MEK5; Alexa488-MEK5 binding to MEKK2 mutant; percent response, % at 10 µM; AID 1530, 2009; 290,000 tested, 0.35% active; in the data active = percent response above about 24%, passing the limit was not always enough
DNA FID counter = compounds displacing fluorescent DNA intercalator, primary screen, artefact control for HCV NS3 helicase inhibitor project, biochemical, FID fluorescence. inhibition, % at 7.9 µM. DNA fluorescent intercalator displacement. 290,000 tested, 0.17% active. AID 1845, 2009; in the data active = inhibition above about 37%;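 note: higher means more ethidium bromide displaced from hairpin DNA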
MEKK3 PB1 HTS = modulators of MEKK3-MEK5 PB1 binding, primary screen, biochemical, wildtype MEKK3, multiplex bead flow cytometry, Alexa488-MEK5; Mitogen-activated protein kinase kinase kinase 3 (Homo sapiens), Q99759; bead-based flow cytometry, Alexa488-MEK5 binding to MEKK3; actives lie on both sides; 0 = blocked by unlabeled MEK5, 100 = vehicle; binding response (% of control), % at 10 µM; 290,000 tested, 1.4% active;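 active = binding response more than 3 SD above or below the average of its plate-row segment, actives on both sides; inconclusive = wells at one plate position flagged as instrument error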;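 note: Alexa488 bead fluorescence after subtracting the streptavidin-only scavenger bead signal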
dFosB act-2 = activators of mouse delta FosB DNA binding, confirmation, biochemical, fluorescence polarization, TAMRA-CDK5 oligo, cherry-picked samples. shares compounds with dFosB act-1. purified delta FosB; normalised: neutral wells 0, positive control 100. activation, % at 24.9 µM. 2,400 tested, under 10 active. AID 588690, 2011;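 active = highest replicate activation at or above 34% and every replicate reaching that threshold; inconclusive = meets only one of the two criteria; inactive = meets neither criterion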;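 note: higher polarization means more probe DNA bound by delta FosB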
Each line names hits and unclear results; the compound was inactive in the other large screens (follow-up assays come after a bar, where shown).

Cc1ccc(NC(=O)CSc2nnc(NC(=O)C3CC3)s2)cc1	dFosB act-1 31 | dFosB act-2 inactive
COc1ccccc1NS(=O)(=O)c1cccc(C(=O)NN=C2CCCC2)c1	none
CCCNC(=O)COC(=O)c1cccnc1Nc1ccccc1F	none
O=C(O)Cn1nc(-c2ccccc2)c2ccccc2c1=O	none
O=C(Nc1ccc2c(c1)OCO2)c1ccc(N2CCCC2)c([N+](=O)[O-])c1	none
COC(=O)c1[nH]c2ccccc2c1Sc1ccccc1	none
CNC(=O)/C(C#N)=C/c1ccc(-c2ccc(Cl)cc2)o1	dFosB act-1 50.1 | dFosB act-2 inactive
CCOC(=O)c1[nH]c2c(c1C)C(=O)CC(c1ccc(F)cc1)C2 (configuration not stated)	dFosB act-1 20.8 | dFosB act-2 inactive
O=C(CSc1nnc(NC(=O)c2cccc(F)c2)s1)NC1CCCC1	dFosB act-1 60 | dFosB act-2 inactive
CC(C(=O)N1CCN(C(=O)c2ccco2)CC1)N1C(=O)NC2(CCCCC2C)C1=O (configuration not stated)	none (no result: MEKK2wt PB1 HTS, MEKK2mut PB1 HTS, DNA FID counter, MEKK3 PB1 HTS)
C=CCNC(=O)C1CC(=O)N(c2ccc(OCC(=O)Nc3ccc(Cl)c(C(F)(F)F)c3)cc2)C1 (configuration not stated)	dFosB act-1 27 | dFosB act-2 inactive
Cc1ccc(CNC(=O)CCCn2c(=O)c3ccccc3n(CC(=O)NC3CCCC3)c2=O)cc1	dFosB act-1 27 | dFosB act-2 inactive
Cc1sc(NC(=O)Cn2c(=O)oc3ccccc32)nc1-c1ccc(Cl)cc1	dFosB act-1 40 | dFosB act-2 inactive
Cc1ccc(S(=O)(=O)N2c3ccccc3-c3c(ssc3=S)C2(C)C)cc1	none
CCS(=O)(=O)N1CCN(CC2CC3C=CC2C3)CC1 (configuration not stated)	none
CCc1ccc(NC(=O)C(C)OC(=O)c2cc(=O)[nH]c3ccc(S(=O)(=O)Nc4ccc(F)cc4)cc23)cc1 (configuration not stated)	dFosB act-1 100.0 | dFosB act-2 inactive
O=C(Nc1ccc(-c2nc3ccccc3[nH]2)cc1)c1ccc(N2C(=O)CCC2=O)cc1	dFosB act-1 25 | dFosB act-2 inactive
N#CCC(=O)N/N=C/c1cn(Cc2ccc(Cl)c(Cl)c2)c2ccccc12	dFosB act-1 51 | dFosB act-2 inactive
Cc1ccccc1OCc1nc(-c2ccc(NC(=O)c3ccc4c(c3)OCO4)cc2)no1	dFosB act-1 19 | dFosB act-2 inactive
COc1ccc(NC(=O)c2cc(-c3ccc4c(c3)OCO4)on2)cc1	dFosB act-1 26 | dFosB act-2 inactive
O=C(CN1CCOCC1)Nc1nc(-c2ccccc2)cs1	none
Nc1ccccc1SCC(=O)Nc1ccc2c(c1)OCO2	none
CCOc1ccc(NC(=O)CN(c2ccc(OC)cc2)S(=O)(=O)c2cccs2)cc1	none (no result: MEKK2wt PB1 HTS, MEKK2mut PB1 HTS, DNA FID counter, MEKK3 PB1 HTS)
COc1ccc(CCNC(=O)CSC2=NS(=O)(=O)c3ccccc3N2)cc1OC	none (no result: MEKK2wt PB1 HTS, MEKK2mut PB1 HTS, DNA FID counter, MEKK3 PB1 HTS)
CCCCn1c(N)c(-c2nc3ccccc3s2)c2c([N+](=O)[O-])nn(CC)c(=O)c21	none
Cn1cnnc1Sc1cc(N2CCN(S(=O)(=O)c3ccc4ccccc4c3)CC2)ccc1[N+](=O)[O-]	dFosB act-1 19 | dFosB act-2 inactive
COc1cc(C(O)c2nc3ccccc3s2)cc(OC)c1OC (configuration not stated)	none
CCn1c(SCC(=O)Nc2ccc(C(C)=O)cc2)nc2c([nH]c3ccccc32)c1=O	dFosB act-1 33 | dFosB act-2 inactive
Cc1ccccc1C(C(=O)NC1CCCCC1)N(C(=O)CNC(=O)c1ccco1)c1cccnc1 (configuration not stated)	none
CN1CCN(CCC2Oc3cc([N+](=O)[O-])ccc3NC2=O)CC1 (configuration not stated)	none
COc1ccc(CCN(C)C(=S)NC(=O)c2ccc(F)cc2Cl)cc1OC	none
Cc1cc(OCc2nc(-c3ccc(NC(=O)c4cccnc4)cc3)no2)ccc1Cl	dFosB act-1 78 | dFosB act-2 inactive
COc1ccc(OC)c(-c2csc(N(C)C(=O)c3ccco3)n2)c1	dFosB act-1 19 | dFosB act-2 inactive
COc1ccc(CNS(=O)(=O)c2csc(C(N)=O)c2)cc1OC	none
Cc1ccc(C)c(NC(=O)C2CC3c4ccccc4C2c2ccccc23)c1 (configuration not stated)	dFosB act-1 40 | dFosB act-2 inactive
CC(=O)Nc1ccc(NC(=O)c2ccc(NS(=O)(=O)c3cc(C(C)(C)C)cc(C)c3C)cc2)cc1	dFosB act-1 54 | dFosB act-2 inactive
Cc1ccc(S(=O)(=O)N(C)C)cc1-n1c(SCC(=O)N(C)C)nc2ccccc2c1=O	none
CCOC(=O)c1sc(C)c2c1NC(C)(c1ccccc1)NC2=O (configuration not stated)	none
COc1ccc(C(=O)Nc2nc(-c3ccccc3)c(C(C)=O)s2)c(OC)c1	dFosB act-1 32 | dFosB act-2 inactive
Cc1ccc(S(=O)(=O)N(C)c2ccc(OC(=O)CN3C(=O)NC4(CCCC4)C3=O)cc2)cc1C	dFosB act-1 25 (no result: MEKK2wt PB1 HTS, MEKK2mut PB1 HTS, DNA FID counter, MEKK3 PB1 HTS) | dFosB act-2 inactive
O=Cc1ccccc1-n1cncn1	none
C/C(=N\Nc1nc2c(s1)CCCC2)c1ccccc1	none
Cc1ccc(NC(=O)c2cc(-c3ccc4c(c3)OCO4)on2)cc1	dFosB act-1 18 | dFosB act-2 inactive
C/C(=N\NC(=O)c1ccc(CN(C)S(=O)(=O)c2ccc(C)cc2)cc1)c1ccc(OC(F)F)cc1	dFosB act-1 26 | dFosB act-2 inactive
O=C(O)CCC(=O)N1CCN(c2cccc(Cl)c2)CC1	none
Cc1ccc(N(CCC#N)C(=O)COC(=O)C2CCN(S(=O)(=O)c3ccc(C)c(C)c3)CC2)cc1	none (no result: MEKK2wt PB1 HTS, MEKK2mut PB1 HTS, DNA FID counter, MEKK3 PB1 HTS)
O=C(/C=C/c1ccc(F)cc1)NC(=S)NNC(=O)c1cnccn1	none
O=C(NCCCN1CCOCC1)c1ccc2c(c1)N(Cc1ccccc1)C(=O)c1ccccc1S2	none
Cc1cccc(NC(=O)Cn2c(=O)n(CCC(=O)NC3CCCC3)c(=O)c3ccccc32)c1	dFosB act-1 42 | dFosB act-2 inactive
O=C(CSCC(=O)NC1CC1)Nc1ccccc1	none
